Reference: the supplement of paper PMC10849652
The full data set covers some 8,800 targets. This sample favours those with a hit. About 0.5% of all pairs of compound and target were hits. Values without a mark were called inactive.

Tests used:
Test in all cases: log2 fold change, soluble protein after heating vs DMSO (PISA); higher = thermal stabilisation; K562 lysate, 10 uM; active = over 0.2 and 3.5 SD of the protein, either way, in both replicates (recomputed)
vemurafenib = compound: CCCS(=O)(=O)Nc1ccc(F)c(C(=O)c2c[nH]c3ncc(-c4ccc(Cl)cc4)cc23)c1F [vemurafenib]
In short: (§1)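 Following dounce homogenisation of K562 pellets in PBS pH 7.4 with 1 mM MgCl2, crude extract at 1 mg/mL protein was incubated for 30 min with 10 μM compound. Aliquots were then heated for 3 min over 48°C-58°C and pooled, NP-40 was added to 0.5% at 4°C, and soluble protein was recovered as the supernatant at 21,000xg for 90 min. Channel-sum-equalised TMTpro 16plex LC-MS/MS quantified this protein. Each value, from duplicates, is a log-two fold change in thermal stability relative to solvent controls.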

[1] = compound: CCCS(=O)(=O)Nc1ccc(F)c(C(=O)c2c[nH]c3ncc(Cl)cc23)c1F
In short: as §1

barasertib = compound: CCN(CCCOc1ccc2c(Nc3cc(CC(=O)Nc4cccc(F)c4)[nH]n3)ncnc2c1)CCOP(=O)(O)O [barasertib]
In short: as §1

[2] = compound: CC[C@@H]1C(=O)N(C)c2cnc(Nc3ccc(C(=O)NC4CCN(C)CC4)cc3OC)nc2N1C1CCCC1
In short: as §1

volasertib = compound: CC[C@@H]1C(=O)N(C)c2cnc(Nc3ccc(C(=O)N[C@H]4CC[C@H](N5CCN(CC6CC6)CC5)CC4)cc3OC)nc2N1C(C)C [volasertib]
In short: as §1

[3] = compound: CCn1c(C(=O)N(C2CC2)C2CC2)cc2c3c(ncn3C)c(Nc3cc(C)n(C)n3)nc21
In short: as §1

[4] = compound: CCn1cc(-c2ccnc3[nH]c(-c4cccc(CN(C)C)c4)cc23)c(-c2ccc(NC(=O)N(C)C)cc2)n1
In short: as §1

[5] = compound: CN1CCC(CNc2ccc3ncc(-c4cccc(OC(F)(F)F)c4)n3n2)CC1
In short: as §1

saracatinib = compound: CN1CCN(CCOc2cc(OC3CCOCC3)c3c(Nc4c(Cl)ccc5c4OCO5)ncnc3c2)CC1 [saracatinib]
In short: as §1

sotrastaurin = compound: CN1CCN(c2nc(C3=C(c4c[nH]c5ccccc45)C(=O)NC3=O)c3ccccc3n2)CC1 [sotrastaurin]
In short: as §1

alvocidib = compound: CN1CC[C@H](c2c(O)cc(O)c3c(=O)cc(-c4ccccc4Cl)oc23)[C@H](O)C1 [alvocidib]
In short: as §1

Tubastatin A = compound: CN1CCc2c(c3ccccc3n2Cc2ccc(C(=O)NO)cc2)C1 [Tubastatin A]
In short: as §1

[6] = compound: CNC(=O)C1=CC=CC=C1NC2=NC(=NC=C2Cl)NC3=C(C=C(C=C3)N4CCOCC4)OC
In short: as §1

defactinib = compound: CNC(=O)c1ccc(Nc2ncc(C(F)(F)F)c(NCc3nccnc3N(C)S(C)(=O)=O)n2)cc1 [defactinib]
In short: as §1

[7] = compound: CNc1nc(-c2ccc3c(N)n[nH]c3c2)cc(N2C[C@@H](C(=O)NC3CCCCC3)CC[C@H]2C)n1
In short: as §1

encorafenib = compound: COC(=O)N[C@@H](C)CNc1nccc(-c2cn(C(C)C)nc2-c2cc(Cl)cc(NS(C)(=O)=O)c2F)n1 [encorafenib]
In short: as §1

[8] = compound: COC(=O)[C@H](CCSC)NC(=O)C1=C(C=C(C=C1)NC[C@H](CS)N)C2=CC=CC=C2
In short: as §1

alisertib = compound: COc1cc(Nc2ncc3c(n2)-c2ccc(Cl)cc2C(c2c(F)cccc2OC)=NC3)ccc1C(=O)O [alisertib]
In short: as §1

[9] = compound: COc1cc2nc(-c3cc(F)ccc3O)nc(N[C@@H]3CNC[C@H]3C(C)(C)O)c2cc1OC
In short: as §1

gefitinib = compound: COc1cc2ncnc(Nc3ccc(F)c(Cl)c3)c2cc1OCCCN1CCOCC1 [gefitinib]
In short: as §1

UniProt Q9UBB9, sequence (Q9UBB9 whole entry, looked up): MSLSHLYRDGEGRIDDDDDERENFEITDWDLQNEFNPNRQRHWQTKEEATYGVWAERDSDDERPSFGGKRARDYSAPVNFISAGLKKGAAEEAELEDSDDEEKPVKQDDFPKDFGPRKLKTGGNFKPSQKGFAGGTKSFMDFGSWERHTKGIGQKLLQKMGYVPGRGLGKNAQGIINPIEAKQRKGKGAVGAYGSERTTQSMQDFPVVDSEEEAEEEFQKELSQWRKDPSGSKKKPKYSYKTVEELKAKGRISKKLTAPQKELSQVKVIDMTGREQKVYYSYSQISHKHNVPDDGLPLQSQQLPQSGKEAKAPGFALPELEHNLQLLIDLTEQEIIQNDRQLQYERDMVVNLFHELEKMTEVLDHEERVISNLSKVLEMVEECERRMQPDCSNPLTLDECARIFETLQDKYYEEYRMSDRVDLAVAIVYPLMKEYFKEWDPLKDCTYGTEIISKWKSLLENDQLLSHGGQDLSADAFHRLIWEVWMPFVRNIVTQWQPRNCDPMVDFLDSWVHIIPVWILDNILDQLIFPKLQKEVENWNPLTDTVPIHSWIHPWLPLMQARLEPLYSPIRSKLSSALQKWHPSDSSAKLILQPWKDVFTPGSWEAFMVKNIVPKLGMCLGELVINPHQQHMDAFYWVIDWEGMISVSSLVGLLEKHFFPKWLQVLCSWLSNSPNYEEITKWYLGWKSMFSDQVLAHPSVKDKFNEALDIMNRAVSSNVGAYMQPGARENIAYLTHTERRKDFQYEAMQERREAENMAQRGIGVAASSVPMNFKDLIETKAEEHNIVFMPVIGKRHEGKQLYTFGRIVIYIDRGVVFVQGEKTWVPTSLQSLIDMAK
UniProt Q9UGJ1, sequence (Q9UGJ1 whole entry, looked up): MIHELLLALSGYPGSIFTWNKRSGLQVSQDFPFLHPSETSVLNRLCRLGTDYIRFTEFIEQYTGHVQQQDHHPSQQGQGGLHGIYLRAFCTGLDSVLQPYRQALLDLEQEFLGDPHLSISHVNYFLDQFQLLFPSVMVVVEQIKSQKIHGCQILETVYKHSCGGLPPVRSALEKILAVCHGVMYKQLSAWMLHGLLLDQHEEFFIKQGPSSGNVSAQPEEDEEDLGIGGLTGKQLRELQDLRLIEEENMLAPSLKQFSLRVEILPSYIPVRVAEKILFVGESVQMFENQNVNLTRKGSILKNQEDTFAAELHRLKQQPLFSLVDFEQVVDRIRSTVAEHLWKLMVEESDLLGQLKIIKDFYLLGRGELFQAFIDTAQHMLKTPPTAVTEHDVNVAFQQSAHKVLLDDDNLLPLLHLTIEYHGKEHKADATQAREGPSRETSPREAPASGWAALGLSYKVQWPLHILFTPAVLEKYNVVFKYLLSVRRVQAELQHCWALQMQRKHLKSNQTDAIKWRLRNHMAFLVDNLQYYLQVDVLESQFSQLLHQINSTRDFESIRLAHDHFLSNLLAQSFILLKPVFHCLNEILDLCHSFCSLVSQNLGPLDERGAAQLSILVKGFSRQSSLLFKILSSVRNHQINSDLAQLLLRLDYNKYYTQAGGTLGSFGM
UniProt Q9UPU7, sequence (Q9UPU7 whole entry, looked up): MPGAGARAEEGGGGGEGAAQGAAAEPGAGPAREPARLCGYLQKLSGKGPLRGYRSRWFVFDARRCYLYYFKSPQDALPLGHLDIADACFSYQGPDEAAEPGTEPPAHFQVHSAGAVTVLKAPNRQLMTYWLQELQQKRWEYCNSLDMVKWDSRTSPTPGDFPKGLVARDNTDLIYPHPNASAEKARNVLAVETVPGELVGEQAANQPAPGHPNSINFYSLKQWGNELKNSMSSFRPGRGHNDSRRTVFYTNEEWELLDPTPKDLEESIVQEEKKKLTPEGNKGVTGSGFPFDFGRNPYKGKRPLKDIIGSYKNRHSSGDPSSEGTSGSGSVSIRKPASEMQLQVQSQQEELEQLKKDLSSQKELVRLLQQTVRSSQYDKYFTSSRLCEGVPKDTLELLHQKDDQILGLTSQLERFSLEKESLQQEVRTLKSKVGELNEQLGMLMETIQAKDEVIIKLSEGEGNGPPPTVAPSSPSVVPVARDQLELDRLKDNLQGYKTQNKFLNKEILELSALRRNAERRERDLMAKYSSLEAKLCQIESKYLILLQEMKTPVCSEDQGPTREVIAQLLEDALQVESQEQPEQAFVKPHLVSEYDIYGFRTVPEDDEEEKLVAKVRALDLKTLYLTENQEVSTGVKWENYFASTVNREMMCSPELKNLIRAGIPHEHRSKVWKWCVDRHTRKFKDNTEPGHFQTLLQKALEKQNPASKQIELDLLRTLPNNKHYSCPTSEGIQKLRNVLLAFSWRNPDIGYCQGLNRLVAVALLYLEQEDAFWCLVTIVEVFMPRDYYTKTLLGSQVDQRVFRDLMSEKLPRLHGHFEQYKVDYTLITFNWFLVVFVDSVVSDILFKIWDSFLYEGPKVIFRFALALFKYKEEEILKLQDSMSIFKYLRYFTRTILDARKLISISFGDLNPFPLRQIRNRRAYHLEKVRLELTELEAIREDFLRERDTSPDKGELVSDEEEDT
UniProt Q13885, sequence (Q13885 whole entry, looked up): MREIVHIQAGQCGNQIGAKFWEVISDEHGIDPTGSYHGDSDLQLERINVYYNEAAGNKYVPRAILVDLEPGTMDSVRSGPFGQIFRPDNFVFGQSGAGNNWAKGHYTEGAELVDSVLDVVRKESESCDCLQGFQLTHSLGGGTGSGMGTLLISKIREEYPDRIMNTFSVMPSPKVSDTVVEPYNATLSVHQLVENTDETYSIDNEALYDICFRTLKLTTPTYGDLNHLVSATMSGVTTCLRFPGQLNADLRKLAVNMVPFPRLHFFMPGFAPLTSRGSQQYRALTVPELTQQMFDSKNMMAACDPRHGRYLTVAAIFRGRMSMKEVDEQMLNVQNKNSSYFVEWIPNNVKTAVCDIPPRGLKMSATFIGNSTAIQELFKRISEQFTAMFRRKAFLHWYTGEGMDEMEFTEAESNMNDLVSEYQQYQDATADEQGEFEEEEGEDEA
UniProt Q9UNY4, sequence (Q9UNY4 whole entry, looked up): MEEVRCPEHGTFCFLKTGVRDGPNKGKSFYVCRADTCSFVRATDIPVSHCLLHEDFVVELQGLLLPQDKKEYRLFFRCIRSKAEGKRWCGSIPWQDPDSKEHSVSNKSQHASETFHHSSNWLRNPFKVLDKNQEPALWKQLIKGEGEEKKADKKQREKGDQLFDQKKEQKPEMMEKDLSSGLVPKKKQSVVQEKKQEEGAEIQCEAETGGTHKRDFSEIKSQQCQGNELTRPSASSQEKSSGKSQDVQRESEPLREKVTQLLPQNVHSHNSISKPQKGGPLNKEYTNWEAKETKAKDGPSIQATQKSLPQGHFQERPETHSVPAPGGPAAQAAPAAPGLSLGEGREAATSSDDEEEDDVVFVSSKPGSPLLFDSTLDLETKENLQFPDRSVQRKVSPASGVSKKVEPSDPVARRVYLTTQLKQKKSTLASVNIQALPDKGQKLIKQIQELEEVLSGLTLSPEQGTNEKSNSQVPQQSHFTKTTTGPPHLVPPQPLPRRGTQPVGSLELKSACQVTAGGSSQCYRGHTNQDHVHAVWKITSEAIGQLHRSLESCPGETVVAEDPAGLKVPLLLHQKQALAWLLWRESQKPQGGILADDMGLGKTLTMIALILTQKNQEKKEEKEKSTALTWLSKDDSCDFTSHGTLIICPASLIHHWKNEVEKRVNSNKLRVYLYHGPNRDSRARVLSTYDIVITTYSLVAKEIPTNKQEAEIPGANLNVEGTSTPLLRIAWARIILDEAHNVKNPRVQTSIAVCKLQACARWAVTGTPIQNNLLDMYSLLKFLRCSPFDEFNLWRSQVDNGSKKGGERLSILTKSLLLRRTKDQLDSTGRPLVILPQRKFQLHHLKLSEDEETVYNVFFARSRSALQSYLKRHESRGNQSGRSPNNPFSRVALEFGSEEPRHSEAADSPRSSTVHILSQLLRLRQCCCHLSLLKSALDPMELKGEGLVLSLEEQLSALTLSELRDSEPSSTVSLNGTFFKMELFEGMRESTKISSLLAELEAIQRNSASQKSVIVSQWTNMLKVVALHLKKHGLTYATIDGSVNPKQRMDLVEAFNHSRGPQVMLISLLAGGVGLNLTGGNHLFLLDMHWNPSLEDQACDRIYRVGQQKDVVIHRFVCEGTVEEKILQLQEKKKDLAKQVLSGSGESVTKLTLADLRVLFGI
UniProt Q9NZI7, sequence (Q9NZI7 whole entry, looked up): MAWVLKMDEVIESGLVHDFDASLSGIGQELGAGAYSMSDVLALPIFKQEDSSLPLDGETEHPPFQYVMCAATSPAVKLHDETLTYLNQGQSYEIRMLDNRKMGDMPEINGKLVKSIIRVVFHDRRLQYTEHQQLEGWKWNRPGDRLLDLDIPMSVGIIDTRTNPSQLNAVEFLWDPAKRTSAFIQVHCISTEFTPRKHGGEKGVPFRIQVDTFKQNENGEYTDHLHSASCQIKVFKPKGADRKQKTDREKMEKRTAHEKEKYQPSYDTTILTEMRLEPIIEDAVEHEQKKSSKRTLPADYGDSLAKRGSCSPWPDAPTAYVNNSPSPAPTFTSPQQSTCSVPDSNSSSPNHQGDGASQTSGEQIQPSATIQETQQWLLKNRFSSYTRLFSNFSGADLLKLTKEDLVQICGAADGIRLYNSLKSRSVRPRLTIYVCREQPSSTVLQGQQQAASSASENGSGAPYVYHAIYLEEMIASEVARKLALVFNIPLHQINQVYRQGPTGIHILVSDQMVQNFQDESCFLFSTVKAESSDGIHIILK
UniProt O43399, sequence (O43399 whole entry, looked up): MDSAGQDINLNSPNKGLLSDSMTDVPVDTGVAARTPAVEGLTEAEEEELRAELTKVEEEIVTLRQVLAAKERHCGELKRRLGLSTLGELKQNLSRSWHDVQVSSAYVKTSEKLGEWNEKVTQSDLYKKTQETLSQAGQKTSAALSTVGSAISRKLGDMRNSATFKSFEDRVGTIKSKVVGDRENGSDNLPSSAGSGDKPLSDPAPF
UniProt Q96BS2, sequence (Q96BS2 whole entry, looked up): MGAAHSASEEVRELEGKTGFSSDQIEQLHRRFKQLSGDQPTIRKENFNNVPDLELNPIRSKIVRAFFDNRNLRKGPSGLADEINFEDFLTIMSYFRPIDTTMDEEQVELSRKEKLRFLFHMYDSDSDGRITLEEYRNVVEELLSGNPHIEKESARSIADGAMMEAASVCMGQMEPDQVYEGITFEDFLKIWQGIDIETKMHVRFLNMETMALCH

Target	log2 fold change (vemurafenib)	log2 fold change [1]	log2 fold change (barasertib)	log2 fold change [2]	log2 fold change (volasertib)	log2 fold change [3]	log2 fold change [4]	log2 fold change [5]	log2 fold change (saracatinib)	log2 fold change (sotrastaurin)	log2 fold change (alvocidib)	log2 fold change (Tubastatin A)	log2 fold change [6]	log2 fold change (defactinib)	log2 fold change [7]	log2 fold change (encorafenib)	log2 fold change [8]	log2 fold change (alisertib)	log2 fold change [9]	log2 fold change (gefitinib)
TMEM164 (UniProt Q5U3C3)	0.179	0.108	0.039	0.176	0.08	-0.186	-0.827 (active)	0.262	0.062	-0.084	-0.393	0.05	-0.039	0.007	0.333	-0.107	0.185	-0.075	0.021	-0.063
TUBGCP4 (UniProt Q9UGJ1)	0.088	0.028	0.116	0.039	-0.027	0.026	0.013	-0.077	0.025	0.109	0	-0.081	0.007	-0.023	-0.025	-0.049	0.047	-0.007	-0.018	-0.043
TTF2 (UniProt Q9UNY4)	0.008	0.037	0.027	-0.028	0.022	0.003	-0.003	-0.026	0.025	0.024	-0.018	-0.055	0.05	0.069	0.005	-0.018	-0.01	0.005	0.056	0.002
TRADD (UniProt Q15628)	-0.611 (active)	0.052	-0.002	0.07	-0.023	0.065	0.014	0.001	0.011	-0.023	-0.029	-0.066	0.021	-0.092	0.021	-0.012	-0.241	0.009	0.004	-0.03
UBP1 (UniProt Q9NZI7)	-0.014	0.117	0.008	0.01	-0.017	0.007	0.228 (active)	-0.24	-0.008	-0.063	0.049	-0.121	0.058	0.077	0.002	0.115	0.019	0.059	-0.011	-0.073
TFIP11 (UniProt Q9UBB9)	0.017	0.025	-0.09	-0.018	-0.059	0.048	-0.027	-0.037	0.018	0.027	-0.013	-0.135	0.024	0.061	-0.023	0.042	0.381 (active)	0.062	0.013	-0.041
TMPO (UniProt P42166)	0.027	-0.004	0.04	-0.041	-0.025	0.033	0.026	0.003	-0.017	-0.161	-0.196	-0.145	0.002	0.028	-0.003	0.011	0.174	-0.024	0.012	0.011
TCP11L1 (UniProt Q9NUJ3)	-0.078	0.014	0.038	0.045	-0.054	0.009	-0.244	0.097	-0.007	0.009	-0.098	-0.006	0.029	0.023	-0.064	0.006	-0.064	-0.022	0.032	-0.001
TPD52L2 isoform 7 (UniProt O43399)	-0.02	-0.033	0.045	0.048	0.017	0.011	-0.14	0.207	0.003	0.034	-0.043	0.062	-0.005	0.023	0.086	-0.026	0.008	-0.01	0.037	0.02
UBR4 (UniProt Q5T4S7)	-0.003	0.016	0.02	-0.037	-0.03	0.019	-0.034	-0.031	0.01	0.007	0.009	-0.06	0.006	0.006	-0.034	0.003	0.018	0.001	0.001	-0.029
TUBB2A (UniProt Q13885)	-0.001	0.016	-0.013	-0.007	-0.049	0.003	-0.032	0.002	0.011	0.017	-0.007	-0.062	-0.021	0.006	-0.008	0.01	0.071	-0.005	-0.001	-0.006
TESC (UniProt Q96BS2)	0.045	0.029	0.291 (active)	0.047	0.036	-0.004	0.109	-0.023	0.063	0.012	-0.037	0.022	-0.008	-0.007	-0.034	0.033	-0.037	-0.053	-0.058	0.091
TBL3 (UniProt Q12788)	0.02	0.003	0.042	-0.018	-0.006	0.004	-0.005	-0.012	0.026	0.009	-0.019	-0.08	0.014	0.016	0.01	-0.021	0.072	0.015	0.006	-0.123
TBC1D8B (UniProt Q0IIM8)	-0.007	-0.025	0.108	0.096	0.072	-0.024	-0.308 (active)	0.192	-0.047	-0.042	-0.134	0.051	-0.017	-0.057	0.078	-0.032	0.033	0.11	0.026	0.008
TPM1 (UniProt H7BYY1)	-0.001	-0.024	-0.031	0.052	0.043	-0.003	0.092	-0.205 (active)	0.009	0.015	0.027	0.092	0.007	0	0.022	0.056	-0.023	-0.048	-0.04	0.076
TBC1D2B (UniProt Q9UPU7)	0.037	0.014	0.001	0.012	-0.099	-0.018	0.004	-0.041	0.033	0.062	-0.023	-0.157	0.038	0.04	-0.047	0.03	0.063	0.011	0.103	-0.001
